This passage reports outcome and Potency results from PubChem BioAssay (NCATS).

Values joined by “and” are separate entries in the source; they are usually repeats but may differ in a detail not shown here. Identical values can stand only once. Inconclusive results are not listed. Where a call stands in place of a potency, no number is given. Active and inactive are the calls of the source. Calls follow the shape of the dose curve; as a rule, active = well fitted curve in the direction sought with a large enough effect; inconclusive = small, poorly fitted or top-dose-only effect, or another doubt; inactive = no such curve, though single readings can be large; an effect the other way counts as inactive or inconclusive.

Assay [1] in a line: qHTS for Inhibitors of Ubiquitin-specific Protease USP2a Using CHOP2 as the Reporter: K633 Counterscreen (AID 652168). Also: series mostly up to about 57 µM. The procedure, abridged: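 Detection-system control: fluorescence of K48-linked DiUb-4IQF substrate (100 nM as added) tracked over time, Ex 525/Em 598, with pinned compounds and no enzyme, in pH 8 Tris buffer containing beta-mercaptoethanol and 0.05% Chaps.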
On the technique in general: Quantitative high-throughput screening tests each substance at several concentrations.

The nature of assay [2]: qHTS for Inhibitors of Ubiquitin-specific Protease USP2a Using CHOP2 as the Reporter: Cytotox Assay (AID 652170). Also: nearly all actives have a fitted effect of over 70% in size. Also: potency is read from the fitted curve at half-maximal effect. Put shortly:
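Cytotoxicity read as ATP luminescence (CellTiter-Glo) after 72 hr compound treatment at 37 deg C. Cells: HCT116, 600/well in DMEM plus 10% FBS. Normalization between DMSO-treated cells and cell-free wells.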

Assay [3] addresses Ubiquitin carboxyl-terminal hydrolase 2 (Homo sapiens) (UniProt O75604). Put plainly: qHTS for Inhibitors of Ubiquitin-specific Protease USP2a Using CHOP2 as the Reporter: K484 Substrate (AID 652173).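 Also: cleavage of internally quenched K48 di-ubiquitin substrate measured as rising fluorescence over time; nearly all actives have a fitted effect of over 70% in size.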 Also: potency is read from the fitted curve at half-maximal effect. The procedure, abridged:
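Kinetic fluorescence (Ex 525/Em 598) tracked cleavage of an internally quenched K48 di-ubiquitin substrate, added as a 100 nM solution. The enzyme was added as a 5 nM USP2 solution before compound pinning, with no-enzyme controls. Buffer: Tris pH 8, beta-mercaptoethanol, CHAPS.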

Assay [4] addresses Calcium and integrin-binding protein 1 (Homo sapiens) (UniProt Q99828). Put plainly: Primary qHTS for Identification of Calcium Integrin Binding Protein 1 (CIB1) Competitor (AID 1508620).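 Also: GST tagged CIB1 binding a fluorescein labelled alphaIIb integrin peptide tracer; top concentration of the series differs between compounds.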 Put shortly:
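Fluorescence polarization competition: GST-tagged CIB1 (1 uM final) preincubated with compound 15 min at room temperature, then FITC-labelled alphaIIb peptide (100 nM final) added. After 15 min at room temperature, polarization read at Ex 480/Em 540.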

Chain of Calcium and integrin-binding protein 1 (Homo sapiens) (Q99828 whole entry, looked up): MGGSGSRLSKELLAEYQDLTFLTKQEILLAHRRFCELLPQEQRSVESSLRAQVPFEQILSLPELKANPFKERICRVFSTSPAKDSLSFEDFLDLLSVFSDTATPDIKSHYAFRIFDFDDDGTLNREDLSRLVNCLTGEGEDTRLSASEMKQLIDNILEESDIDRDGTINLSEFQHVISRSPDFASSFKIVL
Chain of Ubiquitin carboxyl-terminal hydrolase 2 (Homo sapiens) (O75604 whole entry, looked up): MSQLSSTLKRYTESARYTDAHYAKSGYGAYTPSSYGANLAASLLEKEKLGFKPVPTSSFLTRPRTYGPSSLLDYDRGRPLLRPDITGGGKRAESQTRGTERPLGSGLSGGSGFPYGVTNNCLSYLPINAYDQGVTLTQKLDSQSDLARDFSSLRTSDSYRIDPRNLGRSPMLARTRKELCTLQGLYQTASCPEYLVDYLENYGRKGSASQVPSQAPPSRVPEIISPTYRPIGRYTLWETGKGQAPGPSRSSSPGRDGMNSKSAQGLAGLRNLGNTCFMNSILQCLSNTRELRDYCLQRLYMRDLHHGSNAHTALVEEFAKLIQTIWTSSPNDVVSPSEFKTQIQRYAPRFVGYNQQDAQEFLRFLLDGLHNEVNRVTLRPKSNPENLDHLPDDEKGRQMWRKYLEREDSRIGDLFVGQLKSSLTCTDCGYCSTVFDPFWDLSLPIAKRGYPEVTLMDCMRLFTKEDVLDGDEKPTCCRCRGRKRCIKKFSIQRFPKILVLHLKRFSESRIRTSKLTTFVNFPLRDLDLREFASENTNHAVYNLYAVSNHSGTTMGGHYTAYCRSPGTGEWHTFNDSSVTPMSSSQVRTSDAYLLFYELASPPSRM

Turning to `O=C1CC(c2ccccc2)Cc2[nH]c(=O)c(-c3nc(-c4ccc(F)cc4)cs3)cc21` (stereo not given), the call in assay [1] was inactive. For the same molecule, the Potency was 4.18 µM (active) in assay [2] and 17.2 µM (active) in assay [3]. In addition, the Potency entry in assay [4] was “inactive”.
`Cc1ccc(S(=O)(=O)Nc2cnccc2C(=O)Nc2ccc(S(=O)(=O)Nc3nccs3)cc2)cc1`: the result in assay [1] was inactive. The Potency entry in assay [2] and in assay [4] was “inactive” each time. For the same molecule, in assay [3], the Potency was 19.3 µM (active).
Consider `O=S(=O)(Nc1nc(CN2CCOCC2)nc2sc3c(c12)CCCC3)c1ccc2ccccc2c1`, for which the outcome in assay [1] was inactive. Also, the Potency entry in assay [2] and in assay [4] was “inactive” throughout. Besides, the Potency in assay [3] was 24.3 µM (active).
Regarding `O=S(=O)(Nc1nc(CN2CCOCC2)nc2sc3c(c12)CCC3)c1ccc2c(c1)OCCO2`, the molecule was called inactive in assay [1]. In addition, the Potency entry in assay [3] and in assay [4] was “inactive” throughout.
In the case of `CC(C)(C)OC(=O)N1CCC(C(=O)Nc2ccc([S+](=O)([O-])Nc3nccs3)cc2)CC1`, in assay [1], the molecule was called inactive. Moreover, the Potency result in assay [3] and in assay [4] was “inactive” in each case.
`Cc1ccc(S(=O)(=O)Nc2ccc(Cl)cc2C(=O)Nc2nc(-c3ccccc3)cs2)cc1`: the molecule was classed as inactive in assay [1]. For the same molecule, the Potency in assay [2] is 4.18 µM (active) and 5.9 µM (active); in assay [3] it was 1.09 µM (active) and 1.72 µM (active). In addition, in assay [4], the Potency entry was “inactive”.
`Cc1ccc(-c2cc(C(=O)Nc3ccccc3)c3ccccc3n2)cc1C`: the molecule was called inactive in assay [1]. The Potency result in assay [2] and in assay [4] was “inactive” in each case. In addition, in assay [3], the Potency was 24.3 µM (active).
Regarding `COc1c(NS(=O)(=O)c2ccc(C)cc2)cccc1C(=O)Nc1nc(-c2ccccc2)cs1`, the Potency is 1.48 µM (active) in assay [2] and 3.06 µM (active) in assay [3]. The Potency entry in assay [4] was “inactive”.
With `CCCCCC1CCC(C(=O)Nc2ccc(S(=O)(=O)Nc3nccs3)cc2)CC1` (stereo not given), in assay [1], the molecule was classed as inactive. Moreover, the Potency in assay [3] was 4.32 µM (active) and 3.85 µM (active). In assay [4], the Potency result was “inactive”.
As to `COc1cc(NS(=O)(=O)c2ccc(C)cc2)c(C(=O)Nc2nc(-c3ccccc3)cs2)cc1OC`, the molecule was called inactive in assay [1]. For the same molecule, the Potency result in assay [2] and in assay [4] was “inactive” in each case. In assay [3], the Potency was 2.17 µM (active).
`Cc1ccc(S(=O)(=O)Nc2cc(Br)ccc2C(=O)Nc2nc(-c3ccccc3)cs2)cc1`: in assay [1], the molecule was classed as inactive. For the same molecule, in assay [3], the Potency was 1.09 µM (active). For the same molecule, the Potency result in assay [4] is “inactive”.
Consider `O=C(Nc1nc(-c2ccccc2)cs1)c1ccncc1NS(=O)(=O)c1cccnc1`, for which, in assay [1], the molecule was classed as inactive. For the same molecule, the Potency result in assay [2] and in assay [4] was “inactive” each time. Also, the Potency in assay [3] is 2.73 µM (active).
For `COc1ccc(NS(=O)(=O)c2ccc(C)cc2)c(C(=O)Nc2nc(-c3ccccc3)cs2)c1`, the molecule was classed as inactive in assay [1]. Further, the Potency in assay [3] is 2.73 µM (active). For the same molecule, the Potency entry in assay [4] is “inactive”.
With `Clc1nc(CN2CCOCC2)nc2sc3c(c12)CCCC3`, the outcome in assay [1] was inactive. In addition, the Potency entry in assay [2], in assay [3] and in assay [4] was “inactive” each time.
Regarding `N#Cc1cccc(S(=O)(=O)Nc2cnccc2C(=O)Nc2nc(-c3ccccc3)cs2)c1`, the call in assay [1] was inactive. Also, the Potency entry in assay [2] and in assay [4] was “inactive” each time. The Potency in assay [3] was 2.17 µM (active).
Turning to `Cc1ccc(S(=O)(=O)Nc2ccncc2C(=O)Nc2nc(-c3ccccc3)cs2)cc1`, the outcome in assay [1] was inactive. Also, in assay [3], the Potency was 4.85 µM (active). In assay [4], the Potency entry is “inactive”.
Take `CC(C)(C)C1CCC(C(=O)Nc2ccc(S(=O)(=O)Nc3nccs3)cc2)CC1` (stereo not given): the Potency result in assay [2] and in assay [4] was “inactive” in each case. Also, in assay [3], the Potency was 10.9 µM (active).
`Cc1ccc(S(=O)(=O)Nc2cc(C)ccc2C(=O)Nc2nc(-c3ccccc3)cs2)cc1`: in assay [1], the molecule was called inactive. For the same molecule, the Potency in assay [2] was 14.8 µM (active); in assay [3] it was 1.53 µM (active). Moreover, the Potency result in assay [4] was “inactive”.
As for `Cc1ccc(S(=O)(=O)NCCC(=O)Nc2nc(-c3ccccc3)cs2)cc1`, the outcome in assay [1] was inactive. For the same molecule, the Potency result in assay [2] and in assay [4] was “inactive” throughout. The Potency in assay [3] was 19.3 µM (active).
On to `CCNC(=O)C1CCC(C(=O)Nc2ccc([S+](=O)([O-])Nc3nccs3)cc2)CC1` (stereo not given), for which the call in assay [1] was inactive. Besides, the Potency entry in assay [3] and in assay [4] was “inactive” throughout.
Turning to `Cc1ccc(S(=O)(=O)Nc2cc(F)ccc2C(=O)Nc2nc(-c3ccccc3)cs2)cc1`, in assay [1], the molecule was called inactive. The Potency in assay [2] is 3.32 µM (active); in assay [3] it was 0.769 µM (active). Further, the Potency result in assay [4] is “inactive”.
On to `CC1CC1C(=O)Nc1ccc([S+](=O)([O-])Nc2nccs2)cc1` (stereo not given), for which the result in assay [1] was inactive. In addition, the Potency result in assay [3] and in assay [4] was “inactive” in each case.
Turning to `COc1cccc(NC(=O)c2cc(-c3ccc(C)c(C)c3)nc3ccccc23)c1`, the molecule was classed as inactive in assay [1]. Moreover, the Potency in assay [3] is 9.68 µM (active). Further, in assay [4], the Potency result is “inactive”.
As for `O=C(Nc1ccc(S(=O)(=O)Nc2nccs2)cc1)c1ccnc(-c2ccccc2)c1`, the result in assay [1] was inactive. In addition, the Potency entry in assay [2] and in assay [4] was “inactive” each time. Besides, the Potency in assay [3] is 13.7 µM (active).
Take `CCCCC(=O)N1CCC(C(=O)Nc2ccc([S+](=O)([O-])Nc3nccs3)cc2)CC1`: the result in assay [1] was inactive. Further, the Potency entry in assay [2], in assay [3] and in assay [4] was “inactive” each time.
Regarding `Cc1ccc(-c2cc(C(=O)Nc3ncco3)c3ccccc3n2)cc1C`, the Potency in assay [3] was 3.06 µM (active). Also, the Potency result in assay [4] was “inactive”.
The like results for `COc1ccc(NS(=O)(=O)c2ccc(C)cc2)cc1C(=O)Nc1nc(-c2ccccc2)cs1` were, in that order, 3.43 µM (active) and “inactive”.
The like results for `Cc1ccc(S(=O)(=O)Nc2ccccc2CNc2nc(-c3ccccc3)cs2)cc1` were, in that order, 6.11 µM (active) and “inactive”.
